Inconclusive results are not listed. Entries that show only a call come without a potency. Active and inactive are the calls of the source. Calls come from the whole dose curve; as a rule, active = well fitted cell-killing curve with a large enough effect in the repeat runs; inconclusive = weak or mixed curves, or effect the other way; inactive = no such curve, though single readings can be large or run the other way.
Test: qHTS assay to identify small molecule antagonists of the vitamin D receptor (VDR) signaling pathway - cell viability counter screen (AID 743225); note: nearly all actives have a fitted effect of over 50% in size
Conditions: VDR-bla HEK293T viability, CellTiter-Glo luminescence, 16 h; series mostly up to 61 µM
Description: U.S. Tox21 Program National Center for Advancing Translational Sciences [NCATS] NIH Chemical Genomics Center [NCGC] U.S. Environmental Protection Agency [EPA] National Institutes of Environmental Health Sciences [NIEHS] National Toxicology Program [NTP] U.S. Food and Drug Administration [FDA] Tox21 Assay Overview: The vitamin D receptor (VDR), a member of nuclear hormone receptor superfamily, plays a critical role in calcium homeostasis and bone metabolism. It is also involved in cell differentiation and growth, and thrombogenicity. To identify the compounds that inhibit VDR signaling, the VDR-UAS-bla HEK 293T cell line (Invitrogen, Carlsbad, CA, USA) containing a beta-lactamase reporter gene under the control of an upstream activator sequence (UAS) was used to screen the Tox21 10K compound library. The cytotoxicity of the Tox21 compound library against the VDR-bla cell line was tested in parallel by measuring the cell viability using CellTiter-Glo assay (Promega, Madison, WI) in the same wells.
Tox21 Assay Protocol Summary: VDR-bla cells were dispensed at 2,000 cells/5 uL of assay medium per well into black wall/clear-bottom 1536-well plates using a Multidrop Combi (Thermo Fisher Scientific, Waltham, MA) dispenser. After the assay plates were incubated at a 37C and 5% CO2 for 4 h, 23 nL of compounds dissolved in DMSO, positive controls or DMSO only was transferred to the assay plate by a Pintool station (Kalypsys, San Diego, CA), followed by addition of 1 uL of 1-alpha, 25-Dihydroxy Vitamin D3 (3 nM, final concentration in the wells) using a Bioraptr Flying Reagent Dispenser (FRD) workstation (Beckman Coulter, Indianapolis, IN). The plates were incubated at 37C and 5% CO2 for 16 h, and then 1 uL of LiveBLAzerTM B/G FRET substrate was added using a Bioraptr FRD. The plates were incubated at room temperature for 2 h and fluorescence intensity was measured by an Envision plate reader (PerkinElmer, Shelton, CT). For cell viability readout that measures cytotoxicity, 3 ul/well of CellTiter-Glo reagent was added into the assay plates using a Bioraptr FRD. After 30 min incubation at room temperature, the luminescence intensity in the plates was measured using a ViewLux plate reader (PerkinElmer).

Q: With CC1(C)C(=O)N(Cl)C(=O)N1Cl as the compound, how does the Potency read?
A: Its Potency is “inactive”.

Q: For Cc1ccncc1, which Potency is on record?
A: The Potency was “inactive”.

Q: Which Potency does the source give for CCCCCCCCO here?
A: The Potency was “inactive”.

Q: Which Potency does the source give for CCCCCCCCC(=O)O here?
A: The Potency was “inactive”.

Q: Which Potency does the source give for N#CCC(=O)O here?
A: Its Potency is “inactive”.

Q: With O=C1O[C@H]([C@H](O)CO)C(O)=C1O as the compound, how does the Potency read?
A: The Potency was “inactive”.

Q: With COc1ccc([C@@H]2CC(=O)c3c(O)cc(O[C@@H]4O[C@H](CO[C@@H]5O[C@@H](C)[C@H](O)[C@@H](O)[C@H]5O)[C@@H](O)[C@H](O)[C@H]4O)cc3O2)cc1OC as the compound, how does the Potency read?
A: Its Potency is “inactive”.

Q: With Cc1nnc(NS(=O)(=O)c2ccc(N)cc2)s1 as the compound, how does the Potency read?
A: Its Potency is “inactive”.

Q: With OCCOCCOCCOCCOCCO as the compound, how does the Potency read?
A: The Potency was “inactive”.

Q: For Oc1ccc(Cc2ccccc2O)cc1, which Potency is on record?
A: The Potency was “inactive”.

Q: With Nc1cccc(N)n1 as the compound, how does the Potency read?
A: Its Potency is “inactive”.

Q: For Cc1ccc(C(C)C)cc1, which Potency is on record?
A: Its Potency is “inactive”.

Q: Which Potency does the source give for O=C(O)C1=NN(c2ccc(S(=O)(=O)O)cc2)C(=O)C1 here?
A: Its Potency is “inactive”.

Q: With O=C(O)Cc1c[nH]c2ccccc12 as the compound, how does the Potency read?
A: Its Potency is “inactive”.

Q: Which Potency does the source give for COC(=O)CCCCC(=O)OC here?
A: The Potency was “inactive”.

Q: For CCCOCC(C)O (stereo not given), which Potency is on record?
A: Its Potency is “inactive”.

Q: For NC1CCCCC1N (stereo not given), which Potency is on record?
A: Its Potency is “inactive”.

Q: Which Potency does the source give for C=C1C[C@]23C[C@@]1(O)CC[C@H]2[C@@]12C=C[C@H](O)[C@@](C)(C(=O)O1)[C@H]2[C@@H]3C(=O)O here?
A: The Potency was “inactive”.

Q: Which Potency does the source give for C1CCCNCC1 here?
A: The Potency was “inactive”.

Q: With CCCCC(=O)O as the compound, how does the Potency read?
A: Its Potency is “inactive”.

Q: Which Potency does the source give for NC(=O)NC(N)=O here?
A: The Potency was “inactive”.

Q: With CC(=O)c1nccs1 as the compound, how does the Potency read?
A: The Potency was “inactive”.

Q: With Brc1ccc(Oc2ccc(Br)cc2)cc1 as the compound, how does the Potency read?
A: The Potency was “inactive”.

Q: For OC1CCCCC1, which Potency is on record?
A: Its Potency is “inactive”.

Q: With CN=C(NC#N)NCCSCc1nc[nH]c1C as the compound, how does the Potency read?
A: Its Potency is “inactive”.

Q: For CC(=O)OC[C@H]1O[C@@](COC(C)=O)(O[C@H]2O[C@H](COC(C)=O)[C@@H](OC(C)=O)[C@H](OC(C)=O)[C@H]2OC(C)=O)[C@@H](OC(C)=O)[C@@H]1OC(C)=O, which Potency is on record?
A: The Potency was “inactive”.

Q: With Cc1ccc(C)c(S(=O)(=O)O)c1 as the compound, how does the Potency read?
A: The Potency was “inactive”.

Q: With CC(=O)OC(C)(C)C1CC=C(C)CC1 (stereo not given) as the compound, how does the Potency read?
A: The Potency was “inactive”.

Q: For CC1(C)[C@@H](O[C@H]2O[C@H](C(=O)O)[C@@H](O)[C@H](O)[C@H]2O[C@@H]2O[C@H](C(=O)O)[C@@H](O)[C@H](O)[C@H]2O)CC[C@]2(C)[C@H]3C(=O)C=C4[C@@H]5C[C@@](C)(C(=O)O)CC[C@]5(C)CC[C@@]4(C)[C@]3(C)CC[C@@H]12, which Potency is on record?
A: Its Potency is “inactive”.

Q: Which Potency does the source give for Cc1cc(C)cc(O)c1 here?
A: Its Potency is “inactive”.

Q: For CC(C)c1ccc(C(C)C)cc1, which Potency is on record?
A: Its Potency is “inactive”.

Q: Which Potency does the source give for Cc1cc(C)c(O)c(C)c1 here?
A: The Potency was “inactive”.

Q: For CCn1cc(C(=O)O)c(=O)c2cc3c(cc21)OCO3, which Potency is on record?
A: Its Potency is “inactive”.

Q: With CC(=O)CC(=O)N(C)C as the compound, how does the Potency read?
A: Its Potency is “inactive”.

Q: For CC[N+](CC)(CC(=O)Nc1c(C)cccc1C)Cc1ccccc1, which Potency is on record?
A: Its Potency is “inactive”.

Q: With CCOC(=O)c1ccc(O)cc1 as the compound, how does the Potency read?
A: Its Potency is “inactive”.

Q: Which Potency does the source give for C=C(C)CC(C)(C)C here?
A: Its Potency is “inactive”.

Q: With C=CC(C)(C)C as the compound, how does the Potency read?
A: The Potency was “inactive”.

Q: With C=CC(=O)NCOCCCC as the compound, how does the Potency read?
A: Its Potency is “inactive”.

Q: Which Potency does the source give for Cc1ccc(Cl)cc1 here?
A: The Potency was “inactive”.
